Over roughly 16,000 sequences, “rpm ratio (pull-down/input)” has its median near 0.5; the highest 2% begin near 5.5. Only a selection was taken, and the highest values are over-represented in it overall.
Each sequence was assayed against T1, MBP-FoxP3dN (Mus musculus, UniProt Q99JB6 188-423) (assay: PD-seq (MBP pull-down with sequencing); 20 mM Tris-HCl pH 7.5, 100 mM NaCl, 1.5 mM MgCl2, 0.4 uM protein, 0.1 uM dsDNA library, 30 min, room temperature, amylose pull-down; high values mean tight binding). Settings: protein: recombinant; tags: His6-MBP; chain copies: 2; dsDNA, one strand shown.
T1 sequence: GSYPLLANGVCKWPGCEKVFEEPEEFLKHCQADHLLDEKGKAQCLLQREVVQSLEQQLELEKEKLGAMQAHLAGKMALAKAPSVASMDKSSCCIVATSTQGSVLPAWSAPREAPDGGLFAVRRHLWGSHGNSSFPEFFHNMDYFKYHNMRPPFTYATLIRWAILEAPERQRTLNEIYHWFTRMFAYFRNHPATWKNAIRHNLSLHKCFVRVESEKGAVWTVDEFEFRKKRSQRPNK
How it was run: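 A degenerate double-stranded DNA library, filled in with Klenow, was added at 0.1 µM to 0.4 µM His6-MBP-tagged mouse FoxP3 or FoxP1 fragment lacking the N-terminus, expressed in E. coli. Incubation lasted 30 min at room temperature in Tris pH 7.5 buffer with NaCl and MgCl2, after which complexes were collected on amylose resin, washed three times, digested with proteinase K to free the DNA, barcoded by PCR and sequenced by Illumina. Binding is the pooled-replicate reads-per-million enrichment of pull-down over input.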

Row | Sequence | binding signal
1 | GATGATTGTTCTCCCAGCTGATGAATTATAGCCGTCGAGTAAACAAATTTTCCTAATCTTTCTGTTCAAGCGCCATCTAC | 0.504 RPM ratio (pull-down/input)
2 | GATGATTGTTCTCCCAGCTGATGAATTGTGCCGATCGAGTAAACAAATTTTCCTAATCTTTCTGTTCAAGCGCCATCTAC | 1.02 RPM ratio (pull-down/input)
3 | GATGATTGTTCTCCCAGCTGATGAATTCTGTCGCTCGAGTAAACAAATTTTCCTAATCTTTCTGTTCAAGCGCCATCTAC | 0.926 RPM ratio (pull-down/input)
4 | GATGATTGTTCTCCCAGCTGATGAATTCTTGGGATCGAGTAAACAAATTTTCCTAATCTTTCTGTTCAAGCGCCATCTAC | 0.227 RPM ratio (pull-down/input)
5 | GATGATTGTTCTCCCAGCTGATGAATTTGGTTGTTCGAGTAAACAAATTTTCCTAATCTTTCTGTTCAAGCGCCATCTAC | 5.35 RPM ratio (pull-down/input)
6 | GATGATTGTTCTCCCAGCTGATGAATTGTTGCAATCGAGTAAACAAATTTTCCTAATCTTTCTGTTCAAGCGCCATCTAC | 5.54 RPM ratio (pull-down/input)
7 | GATGATTGTTCTCCCAGCTGATGAATTACTGTTCTCGAGTAAACAAATTTTCCTAATCTTTCTGTTCAAGCGCCATCTAC | 0.662 RPM ratio (pull-down/input)
8 | GATGATTGTTCTCCCAGCTGATGAATTTTGTGTTTCGAGTAAACAAATTTTCCTAATCTTTCTGTTCAAGCGCCATCTAC | 5.3 RPM ratio (pull-down/input)
9 | GATGATTGTTCTCCCAGCTGATGAATTTGTGTCGTCGAGTAAACAAATTTTCCTAATCTTTCTGTTCAAGCGCCATCTAC | 5 RPM ratio (pull-down/input)
10 | GATGATTGTTCTCCCAGCTGATGAATTAACGCATTCGAGTAAACAAATTTTCCTAATCTTTCTGTTCAAGCGCCATCTAC | 6.02 RPM ratio (pull-down/input)
11 | GATGATTGTTCTCCCAGCTGATGAATTCATACTATCGAGTAAACAAATTTTCCTAATCTTTCTGTTCAAGCGCCATCTAC | 0.534 RPM ratio (pull-down/input)
12 | GATGATTGTTCTCCCAGCTGATGAATTGTTCCTGTCGAGTAAACAAATTTTCCTAATCTTTCTGTTCAAGCGCCATCTAC | 0.351 RPM ratio (pull-down/input)
13 | GATGATTGTTCTCCCAGCTGATGAATTCATGAAATCGAGTAAACAAATTTTCCTAATCTTTCTGTTCAAGCGCCATCTAC | 0.289 RPM ratio (pull-down/input)
14 | GATGATTGTTCTCCCAGCTGATGAATTACAACCGTCGAGTAAACAAATTTTCCTAATCTTTCTGTTCAAGCGCCATCTAC | 0.497 RPM ratio (pull-down/input)
15 | GATGATTGTTCTCCCAGCTGATGAATTGCCATCTTCGAGTAAACAAATTTTCCTAATCTTTCTGTTCAAGCGCCATCTAC | 1.07 RPM ratio (pull-down/input)
16 | GATGATTGTTCTCCCAGCTGATGAATTCCTGTTTTCGAGTAAACAAATTTTCCTAATCTTTCTGTTCAAGCGCCATCTAC | 0.929 RPM ratio (pull-down/input)

Row | Sequence | binding signal
17 | GATGATTGTTCTCCCAGCTGATGAATTGCTTTCATCGAGTAAACAAATTTTCCTAATCTTTCTGTTCAAGCGCCATCTAC | 1.04 RPM ratio (pull-down/input)
18 | GATGATTGTTCTCCCAGCTGATGAATTTATGCATTCGAGTAAACAAATTTTCCTAATCTTTCTGTTCAAGCGCCATCTAC | 7.56 RPM ratio (pull-down/input)
19 | GATGATTGTTCTCCCAGCTGATGAATTGACCGAATCGAGTAAACAAATTTTCCTAATCTTTCTGTTCAAGCGCCATCTAC | 0.227 RPM ratio (pull-down/input)
20 | GATGATTGTTCTCCCAGCTGATGAATTTTGGCCTTCGAGTAAACAAATTTTCCTAATCTTTCTGTTCAAGCGCCATCTAC | 2.06 RPM ratio (pull-down/input)
21 | GATGATTGTTCTCCCAGCTGATGAATTGTTTGCATCGAGTAAACAAATTTTCCTAATCTTTCTGTTCAAGCGCCATCTAC | 6.03 RPM ratio (pull-down/input)
22 | GATGATTGTTCTCCCAGCTGATGAATTGAGCGCCTCGAGTAAACAAATTTTCCTAATCTTTCTGTTCAAGCGCCATCTAC | 1.18 RPM ratio (pull-down/input)
23 | GATGATTGTTCTCCCAGCTGATGAATTCGCGCATTCGAGTAAACAAATTTTCCTAATCTTTCTGTTCAAGCGCCATCTAC | 7.06 RPM ratio (pull-down/input)
24 | GATGATTGTTCTCCCAGCTGATGAATTTAGCCTCTCGAGTAAACAAATTTTCCTAATCTTTCTGTTCAAGCGCCATCTAC | 5.79 RPM ratio (pull-down/input)
25 | GATGATTGTTCTCCCAGCTGATGAATTCTGCGGGTCGAGTAAACAAATTTTCCTAATCTTTCTGTTCAAGCGCCATCTAC | 0.928 RPM ratio (pull-down/input)
26 | GATGATTGTTCTCCCAGCTGATGAATTGCTTGTGTCGAGTAAACAAATTTTCCTAATCTTTCTGTTCAAGCGCCATCTAC | 2.01 RPM ratio (pull-down/input)
27 | GATGATTGTTCTCCCAGCTGATGAATTAAGGGCCTCGAGTAAACAAATTTTCCTAATCTTTCTGTTCAAGCGCCATCTAC | 0.451 RPM ratio (pull-down/input)
28 | GATGATTGTTCTCCCAGCTGATGAATTTCTATTGTCGAGTAAACAAATTTTCCTAATCTTTCTGTTCAAGCGCCATCTAC | 0.631 RPM ratio (pull-down/input)
29 | GATGATTGTTCTCCCAGCTGATGAATTACGGCCATCGAGTAAACAAATTTTCCTAATCTTTCTGTTCAAGCGCCATCTAC | 1.15 RPM ratio (pull-down/input)
30 | GATGATTGTTCTCCCAGCTGATGAATTTGGGTGGTCGAGTAAACAAATTTTCCTAATCTTTCTGTTCAAGCGCCATCTAC | 0.682 RPM ratio (pull-down/input)
31 | GATGATTGTTCTCCCAGCTGATGAATTCCGCAGATCGAGTAAACAAATTTTCCTAATCTTTCTGTTCAAGCGCCATCTAC | 0.352 RPM ratio (pull-down/input)
